13 compounds from publication PMC7826789 (International Journal of Molecular Sciences, 2021) can be followed below.

The structures appear in SMILES notation.

The test system of one test is GSK3A.
As to `COc1ccc(CSc2nnc(-c3ccc4ncsc4c3)o2)cc1C(F)(F)F` [TPKI-91], the Kinases covered entry is “GSK3A”. `CCC(NN(C)C)=C1C(=O)Nc2ccc(C(C)=O)cc21` [BI00036838]: the Kinases covered entry is on record as “GSK3A”. As for `COc1cccc(-n2ncc3c(N/N=C/c4ccncc4)ncnc32)c1` [GW784752X], the Kinases covered result is recorded as “GSK3A”. On the same count and under the same terms, for `O=C(Nc1n[nH]c2nc(-c3nccs3)c(Br)cc12)C1CCCC1` [SB-742609] the value was “GSK3A”.

A further test relates to GSK3B.
`Cc1nnc(-c2ccc3occ(-c4ccc(S(C)=O)cc4)c3c2)[nH]1` (stereo not drawn) [TPKI-85]: the Kinases covered result was “GSK3B”.

With `COc1ccc(CSc2nnc(-c3ccc4ncsc4c3)o2)cc1C(F)(F)F` [TPKI-91], the Kinases covered entry is given as “GSK3B”.

For the compound `COc1cc(C=NNc2ncnc3c2cnn3-c2ccccc2)ccc1O` [GW513184X], the Kinases covered entry was “GSK3B”.

Turning to `CCC(NN(C)C)=C1C(=O)Nc2ccc(C(C)=O)cc21` [BI00036838], the Kinases covered entry is recorded as “GSK3B”.

Take `COc1ccc2c(-c3ccnc(Nc4cccc(OC(F)(F)F)c4)n3)cnn2n1` [GW810372X]: the Kinases covered entry is given as “GSK3B”.

For the compound `O=C(Nc1n[nH]c2nc(-c3ccc(O)cc3)c(Br)cc12)C1CC1` [SB-725317], the Kinases covered result is reported as “GSK3B”.

In a further test the test system is IGF1R.
Consider `COc1cc(N2CCN(C(C)C)CC2)ccc1Nc1nc(Nc2ccc(F)cc2C(=O)NC[C@@H](O)CO)c2cc[nH]c2n1` [GSK1392956A], for which the Kinases covered entry was “IGF1R”. The same measure, in the same setting: for `CN(C)C/C=C/C(=O)Nc1ccc(C(=O)Nc2cccc(Nc3ncc(Cl)c(-c4c[nH]c5ccccc45)n3)c2)cc1` [THZ1] the value was “IGF1R”; for `CNC(=O)c1c(F)cccc1Nc1nc(Nc2cc3c(cc2OC)CCN3C(=O)CN(C)C)nc2[nH]ccc12` [GSK1838705], “IGF1R”; for `CCc1cc(Nc2nccc(-c3c(-c4ccc(OC)c(C(=O)Nc5c(F)cccc5F)c4)nc4ccccn34)n2)c(OC)cc1N1CCC(N2CCN(S(C)(=O)=O)CC2)CC1` [GSK1904529], “IGF1R”. Regarding `COc1cc(C)c(N(C)C(=O)CN(C)C)cc1Nc1nc(Nc2cccc(F)c2C(N)=O)c2cc[nH]c2n1` [GSK2219385], the Kinases covered entry was “IGF1R”.
